Laboratory results published in the supplement of paper PMC9135407.
Values joined by “and” are separate entries in the source; they are usually repeats but may differ in a detail not shown here. Equal entries are not always repeated. Structures can show the parent of a compound that is named as a salt. Out of some 5,800 compounds screened, about 620 (11%) showed activity. The sample holds actives, similar compounds and a random draw of the others, so the mix is not that of the screen.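 Rule for the calls: active = score above a cut-off or among the top three wells of a plate; in these data no inactive exceeds 0.85.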

Test system: primary human hepatic stellate cells (donor 1)
Assay: scaled lipid accumulation score (0 = DMSO-like, 1 = nortriptyline-like); higher = stronger HSC inactivation (lipid re-accumulation), active = hit call of the paper
Conditions: 48 h
[1] = library stock concentration: 3.33 mM
[2] = library stock concentration: 10 mM
[3] = library stock concentration: 1 mM
[4] = library stock concentration: 80 uM
[5] = library stock concentration: 400 uM
[6] = library stock concentration: 2 mM

Q: Which “scaled lipid accumulation score” value (library stock concentration: 100 uM) does the source give for `CCCCC[C@H](O)/C=C/C=C\C/C=C\C/C=C\CCCC(=O)O` here?
A: ≤ -0.02 (inactive)

Q: For `COc1nc(C)cnc1NS(=O)(=O)c1cccnc1-c1ccc(-c2nnco2)cc1` [Zibotentan (ZD4054)], which “scaled lipid accumulation score” value [1] is on record?
A: ≤ 0 (inactive)

Q: And the “scaled lipid accumulation score” value [2]?
A: ≤ 0 (inactive)

Q: What does the source list for `OCC(O)C(O)CO` (centres undefined) [Erythritol]?
A: scaled lipid accumulation score [1]: ≤ 0 (inactive); scaled lipid accumulation score [2]: ≤ -0.001 (inactive)

Q: For `CNCCCN1c2ccccc2CCc2ccccc21.Cl` [Desipramine hydrochloride] [listing 1 of 2 here], which “scaled lipid accumulation score” value [2] is on record?
A: 1.15 (active)

Q: With `CNCCCN1c2ccccc2CCc2ccccc21` [Desipramine hydrochloride] as the compound, how does the “scaled lipid accumulation score” value (library stock concentration: 6.6 mM) read?
A: 0.471 (inactive)

Q: And the “scaled lipid accumulation score” value [2]?
A: 0.667 (inactive)

Q: `CNCCCN1c2ccccc2CCc2ccccc21.Cl` [Desipramine hydrochloride] [listing 2 of 2 here] was tested. Which “scaled lipid accumulation score” value did it give?
A: 0.887 (active)

Q: With `CNCCCN1c2ccccc2CCc2ccccc21.Cl` as the compound, how does the “scaled lipid accumulation score” value [2] read?
A: 0.969 (active)

Q: Which results are given for `CCCCC1CCC(c2nc(-c3ccncc3)no2)CC1` (centres undefined)?
A: scaled lipid accumulation score [3]: 0.03 (inactive); scaled lipid accumulation score [2]: ≤ -0.001 (inactive)

Q: `CC(C)N(C[C@H]1O[C@@H](n2cnc3c(N)ncnc32)[C@H](O)[C@@H]1O)[C@H]1C[C@@H](CCc2nc3cc(C(C)(C)C)ccc3[nH]2)C1` was tested. Which “scaled lipid accumulation score” value [1] did it give?
A: ≤ 0 (inactive)

Q: And the “scaled lipid accumulation score” value [2]?
A: 0.467 (inactive)

Q: How did the “scaled lipid accumulation score” value [1] turn out when `CC(C)OC(=O)OCOP(=O)(CO[C@H](C)Cn1cnc2c(N)ncnc21)OCOC(=O)OC(C)C` [Tenofovir Disoproxil Fumarate] was run?
A: ≤ 0 (inactive)

Q: And the “scaled lipid accumulation score” value [2]?
A: ≤ 0 (inactive)

Q: For `CCc1c(Cl)c(O)c(Cl)c(O)c1C(=O)O[C@H]1[C@H](O)[C@H](OC)[C@H](OC/C2=C\C=C\C[C@H](O)/C(C)=C/[C@H](CC)[C@@H](O[C@@H]3OC(C)(C)[C@@H](OC(=O)C(C)C)[C@H](O)[C@@H]3O)/C(C)=C/C(C)=C/C[C@@H]([C@@H](C)O)OC2=O)O[C@@H]1C` [Fidaxomicin], which “scaled lipid accumulation score” value [1] is on record?
A: ≤ 0 (inactive)

Q: What about the “scaled lipid accumulation score” value [2] of the same compound?
A: 0.125 (inactive)

Q: Which “scaled lipid accumulation score” value [2] does the source give for `COc1ccc(CCN(C)CCCOc2ccc(S(=O)(=O)c3c(C(C)C)c4ccccc4n3C)cc2)cc1OC` here?
A: 0.445 (inactive)

Q: For `CC(C)CC[C@@H](O)[C@@H](C)[C@H]1CC[C@H]2[C@@H]3CC=C4C[C@@H](O)CC[C@]4(C)[C@H]3CC[C@]12C` [22(R)-hydroxy Cholesterol], which “scaled lipid accumulation score” value [3] is on record?
A: 0.045 (inactive)

Q: For `O=C1C[C@@H]2[C@@H](/C=C/[C@@H](O)COc3cccc(C(F)(F)F)c3)[C@H](O)C[C@@H]2O1` [Fluprostenol Lactone Diol], which “scaled lipid accumulation score” value [3] is on record?
A: 0.003 (inactive)

Q: With `CC1=C(C(=O)Nc2cc3cn[nH]c3cc2F)C(c2ccc(C(F)(F)F)cc2)CC(=O)N1` (centres undefined) as the compound, how does the “scaled lipid accumulation score” value [4] read?
A: 0.022 (inactive)

Q: And the “scaled lipid accumulation score” value [5]?
A: ≤ 0 (inactive) and ≤ -0.005 (inactive)

Q: And the “scaled lipid accumulation score” value [6]?
A: 0.014 (inactive) and ≤ -0.005 (inactive)

Q: What about the “scaled lipid accumulation score” value [1] of the same compound?
A: ≤ 0 (inactive)

Q: What about the “scaled lipid accumulation score” value [2] of the same compound?
A: ≤ 0 (inactive) and 0.096 (inactive) and 0.308 (inactive)

Q: `C/C=C1\NC(=O)[C@H]2CSSCC/C=C/[C@H](CC(=O)N[C@H](C(C)C)C(=O)N2)OC(=O)[C@H](C(C)C)NC1=O` [Romidepsin (FK228, Depsipeptide)] was tested. Which “scaled lipid accumulation score” value [1] did it give?
A: 0.521 (inactive)

Q: What about the “scaled lipid accumulation score” value [2] of the same compound?
A: 0.472 (inactive)

Q: `C=CC(=O)Nc1cc(-n2c(=O)ccc3cnc4ccc(-c5ccc(NS(C)(=O)=O)cc5)cc4c32)ccc1C` was tested. Which “scaled lipid accumulation score” value [4] did it give?
A: ≤ -0.001 (inactive)

Q: And the “scaled lipid accumulation score” value [5]?
A: ≤ -0.001 (inactive)

Q: And the “scaled lipid accumulation score” value [6]?
A: 0.003 (inactive)

Q: And the “scaled lipid accumulation score” value [2]?
A: 0.06 (inactive)

Q: With `C=CC(=O)Nc1cc(-n2c(=O)ccc3cnc4ccc(-c5cn[nH]c5)cc4c32)ccc1C` as the compound, how does the “scaled lipid accumulation score” value [4] read?
A: ≤ 0 (inactive)

Q: What about the “scaled lipid accumulation score” value [5] of the same compound?
A: ≤ 0 (inactive)

Q: What about the “scaled lipid accumulation score” value [6] of the same compound?
A: 0.082 (inactive)

Q: What about the “scaled lipid accumulation score” value [2] of the same compound?
A: 0.662 (inactive)

Q: `C=CC(=O)N1CCc2ccc(-n3c(=O)ccc4cnc5ccc(-c6cnn(C)c6)cc5c43)cc21` was tested. Which “scaled lipid accumulation score” value [2] did it give?
A: 1.19 (active)

Q: How did the “scaled lipid accumulation score” value [2] turn out when `CCCCC(CC)CN=C(N)N=C(N)NCCCCCCNC(N)=NC(N)=NCC(CC)CCCC` (centres undefined) [Alexidine hydrochloride] was run?
A: ≤ -0.027 (inactive)

Q: How did the “scaled lipid accumulation score” value [3] turn out when `CCCCCC1OC(O)CC1SC[C@H](NC(C)=O)C(=O)O` (some centres undefined) [4-hydroxy Nonenal Mercapturic Acid] was run?
A: ≤ 0 (inactive)

Q: How did the “scaled lipid accumulation score” value [1] turn out when `Nc1c(CC(=O)O)cccc1C(=O)c1ccccc1` [Amfenac Sodium Monohydrate] was run?
A: ≤ 0 (inactive)

Q: What about the “scaled lipid accumulation score” value [2] of the same compound?
A: 0.019 (inactive)

Q: For `NC1(Cc2ccc(Cl)cc2)CCN(c2ncnc3[nH]ccc23)CC1` [listing 1 of 2 here], which “scaled lipid accumulation score” value [1] is on record?
A: 0.47 (inactive)

Q: How did the “scaled lipid accumulation score” value [2] turn out when `NC1(Cc2ccc(Cl)cc2)CCN(c2ncnc3[nH]ccc23)CC1` [listing 2 of 2 here] was run?
A: 1.09 (active)

Q: With `NC1(C(=O)N[C@@H](CCO)c2ccc(Cl)cc2)CCN(c2ncnc3[nH]ccc23)CC1` as the compound, how does the “scaled lipid accumulation score” value [4] read?
A: 0.053 (inactive)

Q: And the “scaled lipid accumulation score” value [5]?
A: 0.049 (inactive)

Q: And the “scaled lipid accumulation score” value [6]?
A: 0.038 (inactive)

Q: What about the “scaled lipid accumulation score” value [1] of the same compound?
A: ≤ -0.009 (inactive)

Q: And the “scaled lipid accumulation score” value [2]?
A: ≤ 0 (inactive) and 0.178 (inactive)

Q: How did the “scaled lipid accumulation score” value [3] turn out when `OCCNCCCOc1cccc(Cl)c1Cl` [2,3-DCPE (hydrochloride)] was run?
A: 0.049 (inactive)

Q: Which “scaled lipid accumulation score” value [3] does the source give for `O=C(c1cccs1)c1ccc(OCCCO)c(Cl)c1Cl` [homo-Tienilic Alcohol] here?
A: 0.02 (inactive)

Q: With `Cl.OCCNCCCOc1cccc(Cl)c1Cl` [2,3-DCPE hydrochloride] as the compound, how does the “scaled lipid accumulation score” value [2] read?
A: 1.14 (active)

Q: `O=Cc1cccc2[nH]ccc12` [4-formyl Indole] was tested. Which “scaled lipid accumulation score” value [3] did it give?
A: ≤ 0 (inactive)

Q: For `CC(C)(C)Cn1c(N)nc2ccc(-c3[nH]c(C(C)(C)C)nc3-c3ccc(F)cc3)nc21` [Ralimetinib], which “scaled lipid accumulation score” value [4] is on record?
A: 0.033 (inactive)

Q: And the “scaled lipid accumulation score” value [5]?
A: 0.086 (inactive)

Q: What about the “scaled lipid accumulation score” value [6] of the same compound?
A: 0.076 (inactive)

Q: And the “scaled lipid accumulation score” value [2]?
A: 0.481 (inactive)

Q: How did the “scaled lipid accumulation score” value [1] turn out when `CC(C)(C)Cn1c(N)nc2ccc(-c3[nH]c(C(C)(C)C)nc3-c3ccc(F)cc3)nc21` was run?
A: 0.034 (inactive)

Q: What about the “scaled lipid accumulation score” value [2] of the same compound?
A: 0.268 (inactive)

Q: With `O=C(O)CCC/C=C\C[C@H]1[C@@H](O)CC(=O)[C@@H]1/C=C/[C@@H](O)COc1cccc(C(F)(F)F)c1` [11-keto Fluprostenol] as the compound, how does the “scaled lipid accumulation score” value [3] read?
A: ≤ 0 (inactive)

Q: For `CN(C)C/C=C(/c1ccc(Br)cc1)c1cccnc1.Cl.Cl` [Zimelidine dihydrochloride], which “scaled lipid accumulation score” value [2] is on record?
A: 0.893 (active)

Q: `CN(C)C/C=C(/c1ccc(Br)cc1)c1cccnc1` [Zimelidine dihydrochloride monohydrate] was tested. Which “scaled lipid accumulation score” value did it give?
A: 0.454 (inactive)

Q: What does the source list for `CN(C)C/C=C(/c1ccc(Br)cc1)c1cccnc1` [Zimelidine dihydrochloride]?
A: scaled lipid accumulation score (library stock concentration: 5.1 mM): 0.434 (inactive); scaled lipid accumulation score [2]: 0.178 (inactive)

Q: With `CCN(CC)C(=O)c1cccnc1` as the compound, how does the “scaled lipid accumulation score” value [2] read?
A: 0.073 (inactive)
